Screens deposited in PubChem BioAssay by National Center for Advancing Translational Sciences (NCATS).
Most compounds without a hit are left out; they make up all but 3.1% or so of the library.
PLK1 PBD block = blocks phosphopeptide binding to human PLK1 polo-box domain. Plk1 PBD binding of FITC phosphopeptide, fluorescence polarization. 2.8% of 360,000 active. Potency, µM, inactives show max response, negative = inhibition, actives largely listed as inhibitors. P53350; also: potency is read from the fitted curve at half-maximal effect; series mostly up to about 57 µM; % is scaled to controls: 0 for no effect and ±100 for the full control effect; nearly all actives have a fitted effect of over 65% in size
ASM inhibitor = blocks human secretory acid sphingomyelinase; placental ASM, HMU-PC fluorogenic substrate, 60 min; P17405; 0.006% of 340,000 active; Potency, µM (highest dose often 57.5 µM), for inactives: top-dose activity change, negative = inhibition, most hits filed as inhibitors; also: potency is read from the fitted curve at half-maximal effect
Target sequence (P17405 47-631 limits assumed): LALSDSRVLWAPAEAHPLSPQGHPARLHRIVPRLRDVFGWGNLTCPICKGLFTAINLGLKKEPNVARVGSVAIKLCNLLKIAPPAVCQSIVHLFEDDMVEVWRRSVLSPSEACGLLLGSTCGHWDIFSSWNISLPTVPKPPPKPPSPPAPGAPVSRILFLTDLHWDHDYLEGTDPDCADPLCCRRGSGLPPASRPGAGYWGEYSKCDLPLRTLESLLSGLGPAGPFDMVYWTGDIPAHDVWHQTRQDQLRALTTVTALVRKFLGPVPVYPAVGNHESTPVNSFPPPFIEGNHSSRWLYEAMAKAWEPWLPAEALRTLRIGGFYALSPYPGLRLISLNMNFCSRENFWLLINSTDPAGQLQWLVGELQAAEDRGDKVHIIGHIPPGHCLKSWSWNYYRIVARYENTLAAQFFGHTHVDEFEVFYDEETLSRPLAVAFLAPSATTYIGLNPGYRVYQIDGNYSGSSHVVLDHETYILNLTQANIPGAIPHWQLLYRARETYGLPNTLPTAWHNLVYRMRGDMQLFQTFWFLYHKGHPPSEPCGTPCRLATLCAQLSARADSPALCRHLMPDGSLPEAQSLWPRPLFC
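Human placenta-derived ASM enzyme was preincubated with compound for 10 minutes at room temperature, then given fluorogenic substrate HMU-PC0 (9 uM final) for 60 minutes at 37 °C; a pH 10 stop preceded fluorescence reading at Ex 386/Em 447 nm.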
Tb PFK block = T. brucei PFK enzyme inhibition. O15648. T. brucei PFK, ADP-Glo luminescence. Potency, µM (titrated, usually from 57.5 µM), for the others: at the top dose activity, negative = inhibition, usual class: inhibitors. 0.17% of 330,000 active. AID 485367;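 also: potency is read from the fitted curve at half-maximal effect; 0% = uninhibited 1x PFK enzyme wells and -100% = no-enzyme wells; nearly all actives have a fitted effect of over 60% in size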
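In TEA buffer at pH 8.0 with 5 mM MgCl2, enzyme (1.25 nM) converted F6P (0.5 mM) and ATP (0.1 mM) for 45 min at room temperature. ADP product was read by luciferase luminescence.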
TDP1 block = inhibitors of human tyrosyl-DNA phosphodiesterase TDP1 | recombinant TDP1, AlphaScreen DNA substrate cleavage | Potency, µM (highest dose often 130 µM), for inactives: top-dose activity change, negative = inhibition, most hits filed as inhibitors | Q9NUW8 | 0.28% of 350,000 active; also: potency is read from the fitted curve at half-maximal effect; % is scaled to controls: 0 for no effect and ±100 for the full control effect; nearly all actives have a fitted effect of over 40% in size
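Recombinant human Tdp1 (E. coli-expressed, 1 nM final) preincubated with compounds 15 min at room temperature, then 5'-biotin/3'-phosphotyrosine-FITC DNA substrate (15 nM final) added for 5 min. AlphaScreen beads (10 ug/ml final) added 10 min; cleavage lowers signal.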
Pin1 inhibitor = inhibitors of human Pin1; Pin1 FP peptide displacement, HiFluor488, 10 min; 0.009% of 390,000 active; AID 504891; Potency, µM (doses to about 115 µM), for inactives: at the highest dose activity, negative = inhibition, most hits filed as inhibitors; active = well fitted inhibition curve with a large enough effect in the polarisation, with a control signal flat, not every such curve was filed as active; inconclusive = small, poorly fitted or top-dose-only effect, or effect the other way, or a change in a side signal; inactive = no such curve, though single readings can be large or run the other way; the % refers to the polarisation; also: potency is read from the fitted curve at half-maximal effect; % is scaled to controls: 0 for no effect and ±100 for the full control effect
Target sequence (Q13526 whole entry, looked up): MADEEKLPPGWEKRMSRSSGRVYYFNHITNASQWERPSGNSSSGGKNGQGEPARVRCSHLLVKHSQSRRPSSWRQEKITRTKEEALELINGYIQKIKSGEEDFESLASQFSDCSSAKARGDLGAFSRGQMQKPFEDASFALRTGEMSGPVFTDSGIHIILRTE
VDR inh = vitamin D3 receptor (human) inhibition; AID 504847; VDR-SRC2-3 peptide fluorescence polarization, 2 h; Potency, µM, inactives show max response, negative = inhibition, actives largely listed as inhibitors; P11473; 0.93% of 400,000 active; also: potency is read from the fitted curve at half-maximal effect; % is scaled to controls: 0 for no effect and ±100 for the full control effect
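Signal is fluorescence polarization, reporting how far test compounds block the interaction of VDR with the SRC2-3 coregulator peptide after a 2 h room-temperature incubation.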
USP1 UbRho = USP1-UAF1 deubiquitinase inhibition validated | shares compounds with VDR inh | Ub-Rhodamine cleavage, fluorescence kinetic read | Potency, µM (doses to about 56.8 µM), for the others: top-dose activity change, negative = inhibition, most hits filed as inhibitors | 50% of 50 active
VDR inh confirm = inhibits human vitamin D receptor, primary hit validation | Potency, µM, usual class: inhibitors | VDR-coactivator inhibition assay, qHTS confirmation | shares compounds with VDR inh | AID 602199 | 89% of 840 active; also: potency is read from the fitted curve at half-maximal effect
VDR FP = blocks human VDR-coactivator binding in fluorescein assay; VDR-coactivator binding, fluorescein fluorescence polarization; shares compounds with VDR inh; Potency, µM (top dose mostly 57.1 µM), for the others: at the top dose activity change, negative = inhibition, usual class: inhibitors; AID 602200; 48% of 840 active; also: potency is read from the fitted curve at half-maximal effect
VDR bla = inhibits human VDR in beta-lactamase reporter cells; shares compounds with VDR inh; VDR beta-lactamase reporter cells, FRET ratio; cells co-treated with VDR agonist LG190178; Potency, µM (titrated, usually from 46.1 µM), for inactives: at the highest dose activity change, negative = inhibition, hits mostly inhibitors; 23% of 840 active; AID 602202; also: potency is read from the fitted curve at half-maximal effect; % is scaled to controls: 0 for no effect and ±100 for the full control effect
VDR viability = counter-screen for vitamin D receptor inhibitors: cytotoxicity | shares compounds with VDR inh | 18% of 840 active | cytotoxicity counter-screen, cell viability, qHTS | Potency, µM (top dose mostly 48.3 µM), for the others: at the top dose activity change, negative = cytotoxicity, most hits filed as cytotoxic;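 also: potency is read from the fitted curve at half-maximal effect; plate controls were DMSO for no effect and high-concentration cycloheximide for full effect; nearly all actives have a fitted effect of over 75% in size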
Active calls of the source: *; ? = inconclusive; nt = not tested or not shown; [ ] = another dose, or the depositor's remark. Unless noted, calls follow the shape of the dose curve; as a rule, active = well fitted curve in the direction sought with a large enough effect; inconclusive = small, poorly fitted or top-dose-only effect, or another doubt; inactive = no such curve, though single readings can be large; an effect the other way counts as inactive or inconclusive.

SMILES | PLK1 PBD block | ASM inhibitor | Tb PFK block | TDP1 block | Pin1 inhibitor | VDR inh | VDR inh confirm | VDR FP | VDR bla | VDR viability | others
Cc1ccc(Cn2cc(C(=O)c3ccc4c(c3)OCO4)c(=O)c3cc(C)ccc32)cc1 | nt | nt | nt | 6.9% | 16.3% | 9.0% | nt | nt | nt | nt
CN(C)S(=O)(=O)c1ccc2c(c1)/C(=C/c1cc3c([nH]1)CCCC3)C(=O)N2 | 3.0% | ? | -11.7% | 11.8%[56.1 µM] | ? | -18.7% | nt | nt | nt | nt | USP1 UbRho=46.9µM*
COc1cccc(OC)c1C1=Nn2c(nnc2-c2ccccc2C)SC1 | nt | nt | nt | 11.5% | -12.6% | nt | nt | nt | nt | nt
Cc1noc(C)c1CSc1ccc(Br)cc1 | ? | -3.8% | 13.8% | -12.4% | 9.4% | -8.0% | nt | nt | nt | nt
COc1cc(/C=C2\C(=O)N(c3ccc(S(N)(=O)=O)cc3)N=C2C)ccc1OC(=O)c1ccco1 | 3.77µM* | -25.2% | -10.5% | ? | -6.6% | ? | 10* | 3.55µM* | -10.6% | -17.8%
O=C(COc1ccc2c(c1)CCC2)NCc1cccc(Cl)c1 | 20.8% | -0.4% | 0.0% | 0.0% | 3.7% | -6.3% | nt | nt | nt | nt
Cc1ccc(-c2cn3cccnc3n2)cc1NC(=O)c1ccc(Br)o1 | -9.0% | 333.5% | -4.4% | 4.6% | -1.2% | -16.0% | nt | nt | nt | nt
Cc1ccc(NC(=O)c2nc(S(=O)(=O)Cc3ccccc3F)ncc2Cl)cc1C | nt | nt | nt | nt | nt | nt | 3.16* | 3.16µM* | 9.2µM* | 15µM*
N#C/C(=C\c1ccc(-c2cc(Cl)ccc2Cl)o1)C(=O)Nc1cccc2ncccc12 | nt | nt | nt | nt | nt | ? | nt | nt | nt | nt | USP1 UbRho=?
COc1ccccc1-c1noc(-c2ccc(NC3CCCC3)c([N+](=O)[O-])c2)n1 | nt | nt | nt | 5.7% | -0.1% | 12.2% | nt | nt | nt | nt
Cc1ccsc1CN(C)c1ncnc2ccc(-c3ccc4c(c3)OCO4)cc12 | nt | nt | nt | nt | 13.9% | nt | nt | nt | nt | nt
Cc1nc(N=Nc2ccc(C(=O)O)cc2)c(COP(=O)(O)O)c(C=O)c1O | nt | nt | nt | 14.1µM* | nt | -3.1% | nt | nt | nt | nt | USP1 UbRho=5.91µM*
O=C(/C=C/c1cccc([N+](=O)[O-])c1)c1cccs1 | -29.1% | 1.7% | -1.6% | 0.0% | -9.7% | ? | 5.62* | 7.94µM* | -3.3% | ?
CC(=O)Oc1ccc2c(c1)O/C(=C\c1ccncc1)C2=O | ? | -7.9% | 1.4% | 5.5% | ? | -13.5% | nt | nt | nt | nt
O=C(CSC1=NS(=O)(=O)c2ccccc21)Nc1ccccc1 | 10.6µM* | -1.7% | -16.2% | 9.2% | 2.3% | 15.8µM* | 10.6* | -18.4% | -6.0% | -14.0%
NS(=O)(=O)c1ccc(NC(=O)c2nc(S(=O)(=O)Cc3ccccc3F)ncc2Cl)cc1 | nt | nt | nt | nt | nt | nt | 5.01* | 3.55µM* | ? | 10.7%
COc1ccc(NC(=O)C2CCN(C(=O)[C@@H]3Cc4ccccc4CN3)CC2)cc1 | -3.9% | 0.6% | 1.1% | 2.7% | 0.1% | -11.0% | nt | nt | nt | nt
Cc1ccc(NC(=O)c2nc(S(=O)(=O)Cc3ccccc3F)ncc2Cl)cc1 | nt | nt | nt | nt | nt | nt | 1.58* | 1.41µM* | 16.4µM* | ?
C=CCN1C(=O)/C(=N/n2cnnc2)c2ccccc21 | -23.5% | -0.7% | 0.2% | 2.0% | -8.5% | 39.8µM* | 16.8* | ? | 22.9% | -25.5%
CCCCN(C)CCNC(=O)c1ccc2c(=O)n(CCc3ccccc3)c(=O)[nH]c2c1 | nt | nt | nt | 2.9% | -7.3% | -11.1% | nt | nt | nt | nt
C[C@@H]1c2ccccc2CN1CC1=NCCN1 | nt | nt | nt | 8.3% | nt | 3.3% | nt | nt | nt | nt | USP1 UbRho=-11.4%[114 µM]
c1ccc(Cc2nn3c(COc4ccccc4)nnc3s2)cc1 | 4.23µM* | -1.6% | ? | -2.6% | -1.2% | 79.4µM* | 23.8* | ? | 11.5% | 28.3%
COc1ccc(C(=O)/C=C/C(=O)N(CC(=O)NC2CCCCC2)Cc2ccc(F)cc2)c(O)c1 | 4.23µM* | -1.5% | 2.2% | 7.2% | 18.4% | 79.4µM* | 10.6* | 4.47µM* | 13µM* | 9.2µM*
CC1CCc2c(sc(NC(=O)CCC(=O)O)c2C(=O)NC2CC2)C1 (stereo not drawn) | 5.32µM* | 4.4% | ? | 6.7% | -1.9% | 56.2µM* | 26.7* | 28.2µM* | 10.2% | -5.3%
CN(c1ccccc1)S(=O)(=O)c1ccc(NC(=O)c2nc(S(C)(=O)=O)ncc2Cl)cc1 | 16.8µM* | -0.8% | -23.2% | 3.8% | 1.6% | 20µM* | 3.77* | 3.55µM* | 3.66µM* | 8.2µM*
SMILES | PLK1 PBD block | ASM inhibitor | Tb PFK block | TDP1 block | Pin1 inhibitor | VDR inh | VDR inh confirm | VDR FP | VDR bla | VDR viability | others
O=C(/C=C/c1ccc(Br)cc1)c1ccco1 | -17.6% | -0.7% | -4.4% | 3.5% | -0.6% | 44.7µM* | 23.8* | ? | 13.3% | 13.0%
COc1ccc(N2C(=O)NC(NS(=O)(=O)c3ccccc3)(C(F)(F)F)C2=O)cc1 (stereo not drawn) | 1.9% | -3.2% | 0.0% | 6.8% | -3.3% | -10.9% | nt | nt | nt | nt
CCCCNC(=O)c1nn(-c2ccc(C)cc2)c(=O)c2c1c1ccccc1n2C | nt | nt | nt | -4.7% | 7.9% | -14.0% | nt | nt | nt | nt
O=C(COc1ccccc1[N+](=O)[O-])c1ccccc1 | -12.7% | -0.3% | 0.0% | 5.4% | -3.6% | -13.7% | nt | nt | nt | nt
CCC(C)C(NC(=O)OC(C)(C)C)C(=O)NC1COC2CC(n3ccc(NC(C)=O)nc3=O)OC12 (stereo not drawn) | nt | nt | nt | 8.5% | -0.1% | -7.1% | nt | nt | nt | nt
O=C(/C(=C/c1ccc(Cl)cc1)c1nc2ccccc2[nH]1)c1cccs1 | -11.4% | -13.5% | -6.8% | 11.4% | 18.6% | 17.8µM* | 9.47* | ? | 6.51µM* | 8.2µM*
